Experimental data taken from PubChem BioAssay (NCI).
About 83,000 compounds went through this panel and 20% of them were active in at least one assay; those are over-represented in the sample as a whole.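 How to read the values: 0–100, growth inhibition (40 = 60% inhibited); 0, no net growth; -100 to 0, cell death (-40 = 40% of starting cells died; -100 = all dead).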 Activity calls are given as the source filed them. How the source made its calls: active means growth percent below 10; inactive means the rest.

How the values were obtained:
Experiment in all cases: NCI-60 one-dose screen, 48 h (100 = growth as untreated, 0 = no growth, -100 = all killed)
Details in all cases: 10 µM unless noted
[1] = system: HCT-15 colon
[2] = system: HT29 colon
[3] = system: SNB-75 CNS
[4] = system: SNB-19 CNS
[5] = system: U251 CNS
[6] = system: PC-3 prostate
[7] = system: SK-MEL-5 melanoma
[8] = system: UACC-62 melanoma
[9] = system: LOX IMVI melanoma
[10] = system: SK-MEL-28 melanoma

Measured: growth

C=CCOC(=O)C1=C(C)NC2=C(C(=O)CCC2)C1c1ccc(F)cc1 (configuration not stated)
inactive: [1] 105% | [2] 101% | [3] 80.3% | [4] 85.2% | [5] 97.8% | [6] 90.1% | [7] 98.8% | [8] 80.6% | [9] 97.1% | [10] 101%

COc1cc(CN2CCC(N3CCCC3=O)c3ccccc32)cc(OC)c1OC (configuration not stated)
inactive: [1] 108% | [2] 80.5% | [3] 84.1% | [4] 83.6% | [5] 85.5% | [6] 66% | [7] 40.5% | [8] 64.4% | [9] 76.3% | [10] 98.2%

CNCCCn1c2c(c3ccc(Cl)cc3c1=O)C(=O)c1cc(OC)cnc1-2
inactive: [3] 14.7% | [4] 28.3% | [6] 38.6% | [7] 32.4% | [8] 11% | [10] 72.2%
active: [1] -57.6% | [2] -80.5% | [5] -86.5% | [9] -83.7%

CCCCc1nc(Cl)c(C2CC(c3ccc(S(N)(=O)=O)cc3)=NN2c2cc(Cl)cc(Cl)c2)[nH]1 (configuration not stated)
inactive: [1] 45.7% | [2] 23.3% | [3] 62.2% | [4] 36.4% | [5] 23.5% | [6] 36.4% | [7] 57.9% | [8] 38.8% | [10] 55.2%
active: [9] -6.25%

CS(=O)(=O)c1ccc(C(=O)N/N=C/c2ccc3c(c2)OCO3)cc1
inactive: [1] 100% | [2] 88.9% | [3] 94.4% | [4] 98.5% | [5] 92.3% | [6] 92% | [7] 106% | [8] 98% | [9] 96.5% | [10] 114%

CCOC(=O)c1ccc(NC(=O)CSC(N)=O)cc1
inactive: [1] 99.4% | [2] 126% | [3] 149% | [4] 91.1% | [5] 94.1% | [6] 85.6% | [7] 103% | [8] 96.8% | [9] 85.7% | [10] 128%

Oc1ccc(-c2nc3ccccc3s2)cc1CN(Cc1ccccn1)Cc1ccccn1
active: [5] 8.51% | [7] -67.4% | [8] 8.93% | [9] 2.31%
inactive: [1] 15.2% | [2] 25.7% | [3] 38.7% | [4] 20.5% | [6] 30.3% | [10] 33.1%

O=C(Nc1ccc(Br)cc1)c1ccc(Cl)c(Cl)c1
inactive: [1] 32.3% | [2] 40.1% | [3] 38.6% | [4] 35% | [5] 32.4% | [7] 49.4% | [8] 43.6% | [9] 33.3% | [10] 73%
active: [6] -22%

NC(CCC(=O)NC(CS)C(=O)NCC(=O)O)C(=O)O (configuration not stated)
inactive: [1] 101% | [2] 106% | [3] 95.6% | [4] 99% | [5] 106% | [6] 81.5% | [7] 102% | [8] 96.7% | [9] 104% | [10] 116%

CCn1c(=O)c(C(=O)NCCCO)c(O)c2ccccc21
inactive: [1] 103% | [2] 109% | [3] 96.8% | [4] 102% | [5] 98.1% | [6] 101% | [7] 94.2% | [8] 94.4% | [9] 98.5% | [10] 118%

COc1cc2c(=O)n(CCCN(C)C)c3c4cc[nH]c4ncc3c2cc1OC
inactive: [1] 54.7% | [2] 16.2% | [3] 47.9% | [4] 36.6% | [5] 35.1% | [6] 32.8% | [7] 80.9% | [8] 54.5% | [9] 25.3% | [10] 89.9%

NC(=S)N1N=C(c2ccc(Cl)cc2)CC1c1cc2ccccc2[nH]c1=O (configuration not stated)
inactive: [1] 104% | [2] 95.3% | [3] 106% | [4] 101% | [5] 107% | [6] 87.5% | [7] 107% | [8] 97.7% | [9] 105% | [10] 115%

O=P(O)(O)C(O)(Cc1cccnc1)P(=O)(O)O
inactive: [1] 90.3% | [2] 106% | [3] 88% | [4] 107% | [5] 81.6% | [6] 95.9% | [7] 103% | [8] 99.2% | [9] 86.1% | [10] 103%

COc1ccc(CNc2c3ccccc3nc3ccc(OC)cc23)cc1
inactive: [3] 27.4% | [4] 22.7% | [5] 16.1% | [7] 11.1% | [8] 42.6% | [10] 41.3%
active: [1] 5.34% | [2] -2.9% | [6] 5.53% | [9] -75.1%

CN1C2CCC1/C(=C\c1ccc(Cl)cc1)C(=O)/C2=C/c1ccc(Cl)cc1
inactive: [1] 54.2% | [2] 47.1% | [3] 71.6% | [4] 64.1% | [5] 13.6% | [6] 51.8% | [7] 66.9% | [8] 47.4% | [9] 35.1% | [10] 91.6%

CC[C@]1(O)C[C@H]2CN(CCc3c([nH]c4ccccc34)C(C(=O)OC)(c3cc4c(cc3OC)N(C)[C@H]3[C@@](O)(C(=O)OC)[C@H](OC(C)=O)[C@]5(CC)[C@@H]6C[C@@H]6CN6CC[C@]43[C@@H]65)C2)C1 (some centres not stated)
active: [2] 7.29% | [3] -14.6% | [7] -80.1% | [9] 5.88%
inactive: [1] 19.5% | [4] 24% | [5] 13.7% | [6] 18.9% | [8] 14.5% | [10] 53.7%

Brc1ccsc1Br
inactive: [1] 111% | [2] 105% | [3] 83.5% | [4] 106% | [5] 109% | [6] 107% | [7] 106% | [8] 109% | [9] 108% | [10] 106%

CC(=O)Nc1ccc(/C=N/N2CCCCCC2)cc1
inactive: [1] 102% | [2] 102% | [3] 86.2% | [4] 91.8% | [5] 90.4% | [6] 109% | [7] 106% | [8] 95.9% | [9] 101% | [10] 103%

COc1ccc(N=C2CSc3nnc(-c4cc(F)c(Cl)cc4Cl)n3N2)cc1
inactive: [8] 20.9%
active: [1] 5.01% | [2] -66.9% | [3] -60.6% | [4] 0.21% | [5] -52.2% | [6] -55% | [7] -63.1% | [9] -42.1% | [10] -31.3%

c1cc2c(cc1-c1cnc3nonc3n1)OCO2
inactive: [1] 57.1% | [2] 109% | [3] 96.8% | [4] 92.6% | [5] 94.2% | [6] 56.8% | [7] 91.2% | [8] 66% | [9] 84.9% | [10] 104%

O=c1c2cc(Cl)ccc2oc2ccc(OCCCCCN3CCCCCC3)cc12
active: [2] 5.64%
inactive: [1] 30% | [3] 92.3% | [4] 91.5% | [5] 69.2% | [6] 83.2% | [7] 62.9% | [8] 85.4% | [10] 107%

CC(C)CC(=O)C(CCc1ccccn1)C(C)C (configuration not stated)
inactive: [1] 101% | [2] 98.3% | [3] 111% | [4] 108% | [5] 107% | [6] 99.7% | [7] 103% | [8] 103% | [9] 96.5% | [10] 109%

COc1ccc(C2=NNC(c3ccc(Oc4nc5c(c(=O)n(C)c(=O)n5C)n4C)c(OC)c3)C2)cc1 (configuration not stated)
inactive: [1] 93.8% | [2] 95.5% | [3] 78.7% | [4] 87.6% | [5] 83.2% | [6] 101% | [7] 85.3% | [8] 81.2% | [10] 97.1%

O=C(Nc1ccc(Br)cc1)Nc1cccc(Br)c1
inactive: [1] 15.4% | [2] 28.2% | [3] 85% | [4] 29.2% | [5] 28.4% | [7] 65.3% | [9] 33% | [10] 43.7%
active: [6] 4.68% | [8] 5.82%

O=[N+]([O-])c1ccc(N/N=C/c2ccccc2O)nc1
inactive: [1] 29.9% | [2] 47% | [3] 52.9% | [4] 56.2% | [5] 28.5% | [6] 45.8% | [7] 20% | [8] 42.7% | [9] 26.4% | [10] 62%

COc1ccc(C2c3cccn3-c3ccccc3N2C(C)=O)cc1 (configuration not stated)
inactive: [1] 87.7% | [2] 115% | [3] 77.4% | [4] 100% | [5] 106% | [6] 78.4% | [7] 96.1% | [8] 86.3% | [9] 96.1% | [10] 108%

COc1cc(C2CC(=O)Nc3c2cnn3C)cc(OC)c1OC (configuration not stated)
inactive: [1] 107% | [2] 105% | [3] 92% | [4] 108% | [5] 100% | [6] 108% | [7] 105% | [8] 106% | [9] 106% | [10] 119%

c1csc(-c2cnc3nonc3n2)c1
inactive: [1] 89.7% | [2] 91.2% | [3] 79.8% | [4] 81.6% | [5] 88% | [6] 66.3% | [7] 87.9% | [8] 79.3% | [10] 104%
